# ALDH1A1 block = blocks purified human ALDH1A1 activity; P00352; Purified ALDH1A1, NADH fluorescence, propionaldehyde substrate; Potency, µM (doses to about 75.3 µM), without a hit: at the top dose activity, negative = inhibition, most hits filed as inhibitors; 220,000 tested, 7.3% active;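 also: potency is read from the fitted curve at half-maximal effect; plate controls were no enzyme wells and a reference inhibitor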
# LMNA splice mod = LMNA splicing modulation; HeLa LMNA splicing GFP/RFP minigene ratio, 48 h; Potency, µM (doses to about 46.1 µM), without a hit: at the highest dose ratio change, negative = inhibition, most hits filed as inhibitors; 200,000 tested, 0.01% active; AID 1487; active = well fitted inhibition curve with a large enough effect in the signal ratio, with a control signal flat, not every such curve was filed as active; inconclusive = small, poorly fitted or top-dose-only effect, or effect the other way, or a change in a side signal; the % refers to the signal ratio; also: potency is read from the fitted curve at half-maximal effect
#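 S3 HeLa stable clones carrying a lamin A-EGFP splicing minigene plus DsRed2 were seeded at 600 cells/well in Opti-MEM with 2% FBS, pin-dosed and incubated 48 h at 37°C. Acumen cytometry (488 nm) gave the GFP/RFP total-intensity ratio.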
# PNC assembly inh = perinucleolar compartment assembly inhibition; 140,000 tested, 3.1% active; activity change (PNC), negative = inhibition, % at 10 µM; AID 2417; PC3M PTB-GFP, PNC prevalence imaging, 16 h; stronger effect = lower value;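 active = readout at or below -70, meaning at least 70% loss of cells showing the perinucleolar compartment, a nuclear body marking cancer cells; inconclusive = readout between -30 and a set limit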;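 also: plate controls were DMSO wells for no effect and camptothecin positive control wells for full effect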
#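 Compounds are pinned in duplicate onto adhered PC3M cells stably expressing GFP-tagged PTB and incubated 16 h at 37 C. Cells are then fixed, nuclei stained with Hoechst, and PNC-positive cells counted.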
# HPGD inh = inhibitors of human 15-hydroxyprostaglandin dehydrogenase (HPGD). P15428. purified HPGD, NADH fluorescence kinetic, PGE2 substrate. Potency, µM, inactives show at the top dose activity change, negative = inhibition, hits mostly inhibitors. 150,000 tested, 4.3% active. AID 894; also: potency is read from the fitted curve at half-maximal effect
# Target sequence (P15428 whole entry, looked up): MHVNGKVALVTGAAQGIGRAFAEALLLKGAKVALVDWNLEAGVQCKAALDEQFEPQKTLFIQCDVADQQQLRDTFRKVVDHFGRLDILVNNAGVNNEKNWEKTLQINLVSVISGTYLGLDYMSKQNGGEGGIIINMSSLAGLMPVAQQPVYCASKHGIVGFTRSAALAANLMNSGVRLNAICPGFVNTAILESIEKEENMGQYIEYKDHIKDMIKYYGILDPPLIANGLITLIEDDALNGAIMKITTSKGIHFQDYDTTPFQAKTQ
#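 NADH formation kinetics: reaction with 30 uM PGE2 and 1 mM NAD+ (final), 20 nM enzyme, Tris-HCl pH 8 with Tween 20, after 15 min compound preincubation at room temperature. Fluorescence change, last versus first of five reads.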
# KinaseGlo FLuc = blocks Kinase-Glo luciferase, a counter-screen artifact | Kinase-Glo luciferase, ATP luminescence, 8 min | Potency, µM (series often up to 38.3 µM), inactives show at the highest dose activity change, negative = inhibition, actives largely listed as inhibitors | 200,000 tested, 0.28% active | AID 1379; active = well fitted inhibition curve with a large enough effect; inconclusive = small, poorly fitted or top-dose-only effect; also: potency is read from the fitted curve at half-maximal effect; nearly all actives have a fitted effect of over 60% in size
#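 Luminescence was the read-out, taken after 8-minute incubation at ambient temperature. Luciferase turned over luciferin with 10 uM ATP in imidazole pH 7.2 buffer containing KCl, MgCl2, Tween 20 and BSA.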
# Active calls of the source: *; ? = inconclusive; / = not tested or not shown; [ ] = remark or other dose. Rows were chosen to be rich in hits. Some 10% of all compounds tested hit in one or more screens of this group. Unless noted, calls follow the shape of the dose curve; as a rule, active = well fitted inhibition curve with a large enough effect (not every such curve was filed as active); inconclusive = small, poorly fitted or top-dose-only effect, or another doubt; inactive = no such curve, though single readings can be large or run the other way. Unless noted, % is scaled to controls: 0 for no effect and ±100 for the full control effect.
SMILES,ALDH1A1 block,LMNA splice mod,PNC assembly inh,HPGD inh,KinaseGlo FLuc
C[N+](C)(C)c1ccc([C@H](N)C(=O)O)cc1,-0.6%[13.5 µM],/,/,-7.5%,-5.8%[7.66 µM]
C[C@@H]1O[C@H](O[C@@H]2[C@@H](Oc3cc(O)c4c(c3)O[C@H](c3ccc(O)cc3)CC4=O)O[C@@H](CO)[C@@H](O)[C@H]2O)[C@@H](O)[C@H](O)[C@@H]1O,13.2%[20.9 µM],-11.9%,/,-1.3%,1.2%[17.1 µM]
Cc1csc(SCC(=O)Nc2cc(S(=O)(=O)N3CCCC3)ccc2Cl)n1,1.26µM*,5.6%,?,0.3%,-4.7%
CCCCN(C)CCNC(=O)c1ccc2c(c1)NC(=O)CN2,/,-2.9%[46 µM],/,/,/
Cc1nn2c(=O)cc(COC(=O)c3cccs3)nc2s1,/,2.3%[46 µM],/,/,/
COc1ccccc1Cn1c(CNS(=O)(=O)c2ccccc2Cl)nc2cccnc21,/,0.8%[46 µM],/,/,/
Nc1ccn([C@H]2O[C@@H](COP(=O)(O)O)[C@@H](O)[C@H]2O)c(=O)n1,8.1%[13.5 µM],/,/,-1.4%,-6.1%[7.66 µM]
CCN(c1ccccc1)c1ncnc2c1cnn2-c1ccc(C)cc1C,/,-19.9%[46 µM],/,/,/
COc1ccc(-c2nc3cncnc3n(-c3ccccc3)c2=O)cc1,3.1%,-3.6%,/,/,/
CCOC(=O)N1CCN(C(=O)c2ccc3c(=O)n(CCc4ccccc4)c(=S)[nH]c3c2)CC1,9.9%,11.1%,70.6,-12.4%,-4.5%
CCc1ccc(N2CSC3=C(C#N)C(c4cccs4)CC(=O)N3C2)cc1 (centres undefined),8.91µM*,0.3%,-19.5,12.6µM*,2.7%
CC(C)(C)C(=O)Nc1nc2c(s1)COc1ccccc1-2,-7.7%,?,-10.8,-18.9%,3.2%
O=C(NCc1cccs1)c1ccc2c(c1)sc1nc(-c3ccccc3)cn12,/,7.2%[46 µM],/,/,/
CCN1C(=O)[C@@H]2[C@H](C1=O)[C@@H]1C[C@H]3C(=O)N(CC)C(=O)[C@H]3[C@@H]3C1=C(C(=O)N1C(=O)O/C(=N\CC4CC4)[C@]31C)[C@@H]2C,7.1%,/,/,-6.1%,-0.5%
O=C1CNC(=O)/C1=C/c1ccccc1,-2.5%,-12.2%,?,14.1µM*,1.5%
Cc1cc2ccccc2n1CCNC(=O)c1ccc(S(=O)(=O)N2CCCCC2)cc1,3.16µM*,?,68.8,-19.0%,-1.0%
CC1=C2[C@@H]([C@H](C)CC[C@H]2/C=C(\C)C(=O)O)[C@H](O)C1,?,/,/,-9.8%,/
O=C(CCc1ccccc1)OCC(=O)c1cccc([N+](=O)[O-])c1,?,16.3%[46 µM],/,/,2.4%
CC1=NN(c2ccc([N+](=O)[O-])cc2)C(=O)/C1=C\N(C)C,?,-12.2%,13.7,-9.4%,12.6µM*
O=C(NC(=S)Nc1cc(C(F)(F)F)ccc1N1CCOCC1)c1sc2ccccc2c1Cl,7.94µM*,-7.9%,18.4,-13.2%,1.9%
CC1(C)NC(C)(C)c2nonc2/C1=N\O,12.6µM*,2.0%,22.3,-3.7%,-1.5%
Cc1cn2c(=O)cc(COC(=O)c3ccccc3F)nc2s1,/,8.4%[46 µM],/,/,/
CCOc1ccc2nc(NS(C)(=O)=O)sc2c1,?,2.6%,26.4,28.2µM*,-1.5%
CCC(=O)NC(c1ccccc1OC)c1ccc2cccnc2c1O (centres undefined),0.5%,?,-100.0*,-10.7%,0.7%
c1nc(N2CCOCC2)c2cc(-c3ccoc3)ccc2n1,22.4µM*,?,/,/,/
SMILES,ALDH1A1 block,LMNA splice mod,PNC assembly inh,HPGD inh,KinaseGlo FLuc
O=C(CSCc1ccco1)Nc1cc(C(F)(F)F)ccc1N1CCOCC1,7.08µM*,3.4%,29.6,28.2µM*,-0.7%
CCOC(=O)c1ccc(-n2c(N)c(C(=O)OC)c3nc4ccccc4nc32)cc1,/,-6.7%[46 µM],/,/,/
CCCC(=O)Nc1nc(C)c(-c2csc(Nc3ccccc3C)n2)s1,10µM*,3.8%,67.8,31.6µM*,1.4%
O=C(Nc1ccccc1)c1cnc(N2CCCCC2)c2ccccc12,/,-7.6%[46 µM],/,/,/
CCOC(=O)C1CCN(C(C)=C2C(=O)c3ccccc3C2=O)CC1,17.8µM*,-7.4%,38.6,-13.0%,-0.6%
CCN(CC)S(=O)(=O)c1ccc(NS(=O)(=O)c2cccs2)cc1,?,/,/,/,5.0%
O=C1NC(O)=NC1(c1ccccc1)c1ccccc1,-4.2%,-1.8%,/,-17.8%,-3.1%
N/N=C1/CC(=O)NC(=O)N1,?,/,/,?,0.3%[7.66 µM]
CCCCNC(=O)CNC(=S)N(Cc1ccccc1)Cc1cccs1,?,/,/,/,-2.2%
CC(C)NC(=O)/C(=C/c1cn(-c2ccccc2)nc1-c1cccc([N+](=O)[O-])c1)NC(=O)c1ccccc1,14.1µM*,11.8%,?,-5.2%,1.9%
CCN1CCCC1Cn1c(-c2ccccc2)nc2c(N3CCOCC3)nc(C)nc21 (centres undefined),?,/,/,?,1.0%
c1ccc(C2=NNC(=NCc3ccc4c(c3)OCO4)SC2)cc1,25.1µM*,-5.2%,?,/,/
CC1CN(c2ccc([N+](=O)[O-])cc2C#N)CC(C)O1 (centres undefined),14.1µM*,/,/,/,-0.9%
N#CCCN(C(=O)CO/N=C/c1cccc([N+](=O)[O-])c1)c1ccccc1,25.1µM*,?,/,/,-1.9%
Fc1ccc(-c2n[nH]c(=S)n2/N=C/c2c[nH]c3ccccc23)cc1,?,-22.2%,28.9,2.82µM*,0.6%
CC(C)(C)c1ccc(S(=O)(=O)NCCc2ccncc2)cc1,?,?,?,-14.1%,7.7%
CCCCNC(=O)C(CC)Sc1nnc(-c2ccc(OC)c(OC)c2)c(-c2ccc(OC)c(OC)c2)n1 (centres undefined),/,-5.3%[46 µM],/,/,/
Clc1ccccc1-c1nnc2sc(CCc3ccccc3)nn12,3.98µM*,?,-9.4,8.91µM*,-1.1%
Cc1ccc(S(=O)(=O)N[C@H]2COC(=O)C/C=C\[C@@H](C)[C@H](NS(=O)(=O)c3ccc(C)cc3)COC(=O)C/C=C\[C@H]2C)cc1,14.7%[13.5 µM],/,/,/,/
COc1ccccc1-c1nc(N(C)C)c2ccccc2n1,17.3%,?,/,/,/
